From PubChem BioAssay AID1159580 (chemical genetic matrix, 2015)
“And” between values parts separate entries of the source, which are not always exact repeats. Equal entries are not always repeated. The campaign covered roughly 5,500 compounds. About 2,000 (36%) were called active. Roughly 18% stayed inconclusive and do not appear here. Cut-off read from the data, not from the text of the source: active = normalized growth mostly below about 0.91 (no sharp cut-off); inconclusive = no clear call, values can overlap the other calls; inactive = mostly above about 0.92. This is one part of the list.

Test: chemical genetic growth profiling, strain panel (AID 1159580);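 note: tested at 20 µM; growth read once vehicle control cultures reached saturation at 30 °C; 1 = growth at the plate median or of vehicle wells; lower values mean less growth of the strain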
Details: S. cerevisiae deletion strains, growth OD

Measured: normalized growth

CC[C@@H](C(=O)C(C)[C@@H](O)[C@H](C)CCc1ccc(C)c(O)c1C(=O)O)C1OC(CC)(C2CC[C@](O)(CC)[C@H](C)O2)C[C@@H]1C (stereo partly drawn)
inactive: locus YAL013W, strain DEP1, hits give low values 1.05 | locus YAL021C, strain ccr4, hits give low values 1.03 | locus YAL026C, strain drs2, hits give low values 0.949 | locus YAL030W, strain snc1, hits give low values 1.06 | locus YBL061C, strain skt5, hits give low values 1.06 | locus YBR009C, strain hhf1, hits give low values 1.01 | locus YBR023C, strain chs3, hits give low values 1.06 | locus YBR229C, strain ROT2, hits give low values 1.04 | locus YBR231C, strain swc5, hits give low values 1.07 | locus YBR279W, strain paf1, hits give low values 1.06 | locus YCL011C, strain gbp2, hits give low values 1.06 | locus YCL016C, strain dcc1, hits give low values 1.05 | locus YCL029C, strain bik1, hits give low values 1.02 | locus YCL061C, strain MRC1, hits give low values 1.04 | locus YCR088W, strain abp1, hits give low values 1.07 | locus YDL005C, strain med2, hits give low values 1.08 | locus YDL035C, strain GPR1, hits give low values 0.978 | locus YDL040C, strain nat1, hits give low values 1.06 | locus YDL074C, strain BRE1, hits give low values 0.938 | locus YDL101C, strain DUN1, hits give low values 1.03 | locus YDL134C, strain PPH21, hits give low values 1.02 | locus YDL185W, strain tfp1, hits give low values 0.993 | locus YDL192W, strain arf1, hits give low values 1.01 | locus YDR001C, strain nth1, hits give low values 1.07 | locus YDR069C, strain doa4, hits give low values 1.02 | locus YDR101C, strain arx1, hits give low values 1.04 | locus YDR150W, strain NUM1, hits give low values 1.05 | locus YDR159W, strain sac3, hits give low values 0.996 | locus YDR162C, strain NBP2, hits give low values 1.01 | locus YDR195W, strain ref2 1.05 | locus YDR297W, strain sur2, hits give low values 1.05 | locus YDR318W, strain mcm21, hits give low values 1.01 | locus YDR334W, strain swr1, hits give low values 1.08 | locus YDR335W, strain msn5, hits give low values 1.08 | locus YDR388W, hits give low values 1.02 | locus YDR502C, strain sam2, hits give low values 1 | locus YEL003W, strain gim4, hits give low values 1.04 | locus YEL037C, strain rad23, hits give low values 1.07 | locus YEL061C, strain CIN8 (second series), hits give low values 1.08 | locus YEL061C, strain CIN8, hits give low values 1.02 | locus YER015W, strain faa2, hits give low values 1.06 | locus YER016W, strain bim1, hits give low values 1.05 | locus YER110C, hits give low values 1.02 | locus YER111C, strain swi4, hits give low values 1.07 | locus YER155C, strain BEM2 (second series), hits give low values 1.04 | locus YER167W, strain BCK2, hits give low values 1.02 | locus YFR010W, strain ubp6, hits give low values 1.06 | locus YGL078C, strain dbp3, hits give low values 0.998 | locus YGL086W, strain mad1, hits give low values 1.05 | locus YGL167C, strain pmr1, hits give low values 1.07 | locus YGL173C, strain kem1, hits give low values 1.04 | locus YGL240W, strain doc1, hits give low values 1.03 | locus YGL248W, strain PDE1, hits give low values 1.02 | locus YGL253W, strain hxk2, hits give low values 1.06 | locus YGR135W, strain pre9, hits give low values 0.981 | locus YGR252W, strain gcn5, hits give low values 0.967 | locus YHR013C, strain ard1, hits give low values 1.1 | locus YHR027C, strain rpn1, hits give low values 1.07 | locus YHR030C, strain SLT2, hits give low values 1.03 and 0.969 | locus YHR079C, strain IRE1 (second series), hits give low values 1.02 | locus YHR079C, strain IRE1, hits give low values 0.944 | locus YHR094C, strain hxt1, hits give low values 1.03 | locus YHR129C, strain ARP1, hits give low values 1.04 | locus YHR142W, strain chs7, hits give low values 1.08 | locus YHR200W, strain rpn10, hits give low values 1.02 | locus YIL066C, strain RNR3, hits give low values 1.02 | locus YIL073C, strain SPO22, hits give low values 0.988 | locus YIL125W, strain kgd1, hits give low values 1 | locus YIR030C, strain dcg1, hits give low values 1.03 | locus YJL092W, strain hpr5, hits give low values 1.06 | locus YJL095W, strain BCK1 (second series), hits give low values 1.06 | locus YJL095W, strain BCK1, hits give low values 1.02 and 0.976 | locus YJL115W, strain asf1, hits give low values 1.06 | locus YJL129C, strain trk1, hits give low values 0.976 | locus YJL134W, strain LCB3, hits give low values 1.04 | locus YJL154C, strain vps35, hits give low values 1.06 | locus YJL164C, strain tpk1, hits give low values 1.03 | locus YJL166W, strain qcr8, hits give low values 1.06 | locus YJL168C, strain set2, hits give low values 1.04 | locus YJL187C, strain SWE1 (second series), hits give low values 1.03 | locus YJL187C, strain SWE1, hits give low values 1.06
active: locus YBR021W, strain FUR4, hits give low values 1.16 [resistant] | locus YBR171W, strain sec66, hits give low values 1.12 [resistant] | locus YCL069W, strain vba3, hits give low values 1.08 [resistant] | locus YDR137W, strain rgp1, hits give low values 1.24 [resistant] | locus YDR392W, strain spt3, hits give low values 0.732 | locus YER155C, strain BEM2, hits give low values 1.13 [resistant] | locus YGL227W, strain vid30, hits give low values 1.09 [resistant]
